This is an account of results in PubChem BioAssay (NCATS).

Where “and” joins values, the source holds several entries; their conditions need not be identical. Equal entries are not always repeated. Results filed as inconclusive are left out. Calls of active or inactive are those of the source. Unless noted, calls come from the whole dose curve; as a rule, active = well fitted curve in the direction sought with a large enough effect; inconclusive = small, poorly fitted or top-dose-only effect, or another doubt; inactive = no such curve, though single readings can be large; an effect the other way counts as inactive or inconclusive. Peptide text beside a SMILES is read from it.

For assay [1], the target named is Alpha-galactosidase A (Homo sapiens) (UniProt P06280). Briefly: Counterscreen for Glucocerebrosidase Inhibitors: qHTS Assay for Human alpha-Galactosidase at pH 4.5 (AID 992). Note: 0% is about no effect. The conditions noted are these: purified enzyme, fluorogenic substrate; series mostly up to 76.9 µM. In short, it runs like this: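 Concentration-response curves (0.7 nM to 77 uM final) were modeled with the Hill equation to give AC50. Reactions: 2 nM enzyme, 80 uM fluorogenic alpha-galactoside, pH 4.5 citric acid buffer, 20 min, room temperature.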
In general terms: A counterscreen serves to expose hits that act by an unwanted route or on another target.

In assay [2] the target is alpha-glucosidase (Oryza sativa, rice) (UniProt Q653V4). Description: Counterscreen for Glucocerebrosidase Inhibitors: qHTS Assay for Rice alpha-Glucosidase at pH 5.0 (AID 997).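 Note: 0% = full activity with enzyme and -100% = basal without enzyme.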 The conditions noted are these: rice alpha-glucosidase enzyme activity; series mostly up to 76.9 µM. Put shortly:
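Rice alpha-glucosidase (4 nM final) with 400 uM 4-methylumbelliferyl-alpha-D-glucopyranoside in citrate buffer pH 5.0, 20 min at room temperature, stopped at pH 10; fluorescence 365/440 nm, compounds 0.7 nM–77 uM, AC50 from Hill fits.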

The nature of assay [3]: Validation of Assay for Modulators of Lamin A Splicing (AID 1459; active = well fitted curve in the direction sought with a large enough effect in the signal ratio; the % refers to the signal ratio;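 note: cells exposed to compound for two days before reading; 0% is about no effect; ratio rise marks activators and ratio drop marks inhibitors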). The conditions noted are these: Lamin A splicing dual RFP/GFP fluorescence reporter; series mostly up to 9.22 µM. In short, it runs like this:
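HeLa S3 lamin A-EGFP/DsRed2 stable clone, 600 cells/well, Opti-MEM 2% FBS; compounds by pin tool; 48 hrs, 37 °C/5% CO2; Acumen 488 nm scan, objects 10-100 um; GFP/RFP intensity ratio.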

A short description of assay [4]: qHTS Assay for Lipid Storage Modulators (AID 1519; calls by dose curve; for activity change, negative = inhibition: % is set by controls: 0 for no effect and ±100 for the full control effect). The note with it: Drosophila S3 cells, BODIPY lipid droplet/cell ratio, laser cytometry, cells loaded with oleic acid. Put shortly:
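Cells seeded at 5,000 per well were treated with compounds over a concentration series and loaded with oleic acid (400 uM, as added). Lipid droplet fluorescence (488 nm excitation, 500-530 nm channel) was read by laser-scanning cytometry and normalized to 20 uM Triacsin C.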
(In general: In qHTS, concentration-response curves come from the screen itself.)

For assay [5], the target named is DNA repair nuclease/redox regulator APEX1 (Homo sapiens) (UniProt P27695). Description: qHTS Validation Assay for Inhibitors of the Human Apurinic/apyrimidinic Endonuclease 1 (APE1) (AID 1705;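 note: TAMRA fluorescence gain over two minutes as APE1 cuts a quenched THF abasic duplex; % is set by controls: 0 for no effect and ±100 for the full control effect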). The note with it: purified APE1 endonuclease activity, fluorescence, titration; series mostly up to 57.1 µM. Put shortly:
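qHTS, 1536-well. APE1 + cpd 15 min RT → 50 nM TAMRA/BHQ-2 THF-abasic dsDNA substrate → kinetic fluorescence, 3 reads/60 s; delta(read3−read1) = reaction progress. No-enzyme buffer = negative control.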

The nature of assay [6]: Counterscreen for APE1 Inhibitors: Fluorescent Dye Displacement Validation Assay (AID 1707).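 Note: plate controls were ThO with dsDNA and no compound for no effect and ThO without dsDNA for full effect.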 The conditions noted are these: fluorescent dye displacement from DNA; series mostly up to 57.1 µM. In short, it runs like this: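 Assay buffer: Tris-HCl pH7.5 with 50mM NaCl, 2 mM MgCl2, 0.01% Tween-20. Dye 250 nM, duplex 50 nM final. Readout: decrease in ThO endpoint fluorescence, 480 nm excitation, 540 nm emission.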

The target in assay [7] is Endonuclease 4 (Escherichia coli (strain K12)) (UniProt P0A6C1). Description: Counterscreen for APE1 Inhibitors: qHTS Validation Assay for Inhibitors of Endonuclease IV (AID 1708). Note: % is set by controls: 0 for no effect and ±100 for the full control effect. The conditions noted are these: E. coli endonuclease IV, DNA cleavage fluorescence; series mostly up to 57.1 µM. In short, it runs like this:
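2 nM enzyme was preincubated with compounds for 15 min at room temperature in 50 mM Tris-HCl pH 7.5, 50 mM NaCl, 2 mM MgCl2, 1 mM DTT, 0.01% Tween-20. 50 nM THF-abasic TAMRA/BHQ-2 duplex substrate started the reaction.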

The nature of assay [8]: Cell Viability - LYMP2-026 (AID 989). Note: nearly all actives have a fitted effect of over 50% in size. Note: potency is the fitted concentration of half-maximal effect. The conditions noted are these: LYMP2-026 lymphoblastoid cell viability, qHTS; series mostly up to 92.2 µM. Put shortly:
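Human lymphoblastoid cells (2500/well) in complete medium were preincubated 5 hr at 37 C, then exposed to compounds for 24 hr at 37 C. Cellular ATP was read by CellTiter-Glo luminescence; AC50 from Hill-equation fits of concentration-response data.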

A short description of assay [9]: Cell Viability - LYMP1-002 - Assay at 24 hr (AID 993). Note: % is set by controls: 0 for no effect and ±100 for the full control effect. The note with it: LYMP1-002 lymphoblastoid cells viability; series mostly up to 92.2 µM. Put shortly: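 Human lymphoblastoid LYMP1-002 cells, 2500/well in complete medium, were treated with compounds for 24 h at 37 C; intracellular ATP was read by CellTiter-Glo luminescence. AC50 values came from Hill-equation fits of qHTS concentration-response data.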

Assay [10] can be described thus: Cell Viability - LYMP1-002 - Assay at 40 hr (AID 994). Note: nearly all actives have a fitted effect of over 60% in size. Note: potency is the fitted concentration of half-maximal effect. The conditions noted are these: LYMP1-002 lymphoblastoid cell viability; series mostly up to 92.2 µM. In short, it runs like this:
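Human lymphoblastoid cells, 2500/well in complete medium, were preincubated 5 hr at 37 C, then exposed to compounds for 40 hr at 37 C. Intracellular ATP was read by CellTiter-Glo luminescence after 30 min at room temperature; AC50 from Hill-equation fits.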

Setting [11] is: measured here: cell count channel max response.
Setting [12] is: measured here: lipid channel max response.

Sequence of Alpha-galactosidase A (Homo sapiens) (P06280 whole entry, looked up): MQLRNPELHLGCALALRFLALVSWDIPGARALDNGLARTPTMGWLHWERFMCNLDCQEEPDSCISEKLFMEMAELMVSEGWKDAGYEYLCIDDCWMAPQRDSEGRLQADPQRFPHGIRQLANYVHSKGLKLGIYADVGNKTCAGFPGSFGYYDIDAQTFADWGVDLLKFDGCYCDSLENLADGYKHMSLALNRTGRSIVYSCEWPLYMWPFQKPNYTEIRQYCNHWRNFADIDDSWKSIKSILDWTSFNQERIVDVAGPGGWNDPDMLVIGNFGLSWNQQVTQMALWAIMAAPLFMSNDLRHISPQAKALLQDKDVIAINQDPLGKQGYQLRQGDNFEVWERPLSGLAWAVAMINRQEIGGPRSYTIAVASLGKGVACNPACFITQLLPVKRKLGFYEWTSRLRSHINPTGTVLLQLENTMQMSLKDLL
Sequence of DNA repair nuclease/redox regulator APEX1 (Homo sapiens) (P27695 whole entry, looked up): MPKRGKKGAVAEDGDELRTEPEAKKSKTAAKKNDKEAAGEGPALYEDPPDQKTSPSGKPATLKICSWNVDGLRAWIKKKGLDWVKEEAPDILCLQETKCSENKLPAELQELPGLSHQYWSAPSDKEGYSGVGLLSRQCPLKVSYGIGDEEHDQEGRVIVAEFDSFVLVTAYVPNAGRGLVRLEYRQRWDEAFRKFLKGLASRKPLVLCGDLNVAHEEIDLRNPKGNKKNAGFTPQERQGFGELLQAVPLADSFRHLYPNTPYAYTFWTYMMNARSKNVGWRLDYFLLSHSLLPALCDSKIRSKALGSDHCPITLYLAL

For the compound `CC[N+](C)(C)Cc1ccccc1Br`, the compound was classed as inactive in assay [1], in [2], in [3], in [5], in assay [6] and in [7]. The activity change, negative = inhibition in [4] (at 25.7 µM (top of the series)) was -0.125% (inactive); in assay [4] (at 57.5 µM (top of the series)), 0.506% (inactive). The max response is 1.39% and 57.6% in [4] (setting [11]); 2.06% and 57.4% in assay [4] (setting [12]).
As to `CCCC(=O)Nc1ncnc2c1ncn2C1OC2COP(=O)(O)OC2C1OC(=O)CCC` (stereo unspecified), in [4] (at 57.5 µM (top of the series)), the activity change, negative = inhibition is 10.5% (inactive). Also, the figures for the max response in assay [4] (setting [11]) and in assay [4] (setting [12]) were 15.6% and 29.9%, respectively.
The matching figures for `O=c1ccn([C@@H]2O[C@H](CO)[C@@H](O)[C@H]2O)c(=O)[nH]1`: 1.01% (inactive), -6.37% and -5.71%.
With `CC(C)(C)C(=O)OCOC(=O)[C@@H]1N2C(=O)[C@@H](N=CN3CCCCCC3)[C@H]2SC1(C)C`, the activity change, negative = inhibition in assay [4] (at 25.7 µM (top of the series)) was -0.208% (inactive). For the same compound, the max response was -9.59% in assay [4] (setting [11]) and -6.96% in assay [4] (setting [12]).
With `Oc1cc(O)c2c(c1)OC(c1ccc(O)c(O)c1)C(O)C2` (stereo unspecified), the activity change, negative = inhibition in [4] (at 57.5 µM (top of the series)) was 7.06% (inactive). In addition, the max response amounted to 2.83% in [4] (setting [11]) and 12.7% in assay [4] (setting [12]).
The matching figures for `CC1=C(/C=C/C(C)=C/C=C/C(C)=C/C=C/C=C(C)/C=C/C=C(C)/C=C/C2=C(C)CCCC2(C)C)C(C)(C)CCC1`: 1.45% (inactive), 15.1% and 17%.
`O=CCCCC=O`: the Potency in [8] is 25.1 µM (active). Moreover, the result in [9] was inactive. Further, the Potency result in assay [10] is “inactive”.
For the compound `Cc1ccccc1`, the Potency entry in assay [8] and in assay [10] was “inactive” each time. Besides, the compound was classed as inactive in assay [9].
For `IC(I)I`, the Potency result in [8] and in assay [10] was “inactive” each time. Besides, the call in [9] was inactive.
Consider `CC(=O)N[C@@H](CC(=O)O)C(=O)N[C@@H](CCC(=O)O)C(=O)O` (Ac-Asp-Glu-OH), for which the activity change, negative = inhibition is -3.36% (inactive) in assay [4] (at 25.7 µM (top of the series)) and 6.33% (inactive) in [4] (at 57.5 µM (top of the series)). The max response is -8.34% and 14.1% in assay [4] (setting [11]); -7.7% and 26.3% in [4] (setting [12]).
Take `COc1ccc(CCNC[C@H](O)c2ccc(O)cc2)cc1OC`: the compound was classed as inactive in assay [1] and in assay [2].
Take `CC1=C(/C=C/C(C)=C/C=C/C(C)=C/CO)C(C)(C)CCC1`: the compound was classed as inactive in assay [9].
Turning to `CC(O)CO` (stereo unspecified), the Potency result in [8] and in assay [10] was “inactive” throughout. Moreover, the outcome in assay [9] was inactive.
As to `CC(C)(C)NC(=O)[C@@H]1C[C@@H]2CCCC[C@@H]2CN1C[C@@H](O)[C@H](Cc1ccccc1)NC(=O)[C@H](CC(N)=O)NC(=O)c1ccc2ccccc2n1`, the Potency in assay [10] is 50.1 µM (active).
As for `Nc1ccn([C@H]2CS[C@@H](CO)O2)c(=O)n1`, the Potency entry in assay [8] and in assay [10] was “inactive” each time. Besides, the result in assay [9] was inactive.
As to `CN=C(NC#N)Nc1ccc(C2=NNC(=O)C[C@@H]2C)cc1`, the compound was classed as inactive in [1] and in [2]. In addition, the activity change, negative = inhibition in assay [4] (at 57.5 µM (top of the series)) was -3.97% (inactive). The max response was -17.4% in [4] (setting [11]) and -20.4% in assay [4] (setting [12]).
Regarding `CC1=C2[C@@H]([C@H](C)CC[C@H]2/C=C(\C)C(=O)O)[C@H](O)C1`, the Potency result in assay [8] and in assay [10] was “inactive” throughout. Further, the compound was classed as inactive in [9].
